# Values without a mark were called inactive.
# Legend:
# [1] = tested on: Schistosoma mansoni schistosomula (NMRI); assay: phenotypic severity score (0-4); higher = more antischistosomal effect, active = 2 or more; details: 10 µM
# [2] = tested on: Schistosoma mansoni schistosomula (Liberian); assay: drug effect (1 - score/DMSO control score) (fraction); higher = more antischistosomal effect, active = 0.5 or more; extreme values may be limits of the assay; details: 10 µM
# Outline: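 Drug effect was calculated by comparing the mean score of the test wells with the mean score of the DMSO wells, and any negative value was set to zero. Duplicate wells of 50 Liberian-strain S. mansoni schistosomula, mechanically transformed from cercariae and pre-incubated at least 12 h, received 10 µM compound in Medium 199 with 5% FCS at 37 °C, 5% CO2, with 0.1% DMSO in the comparison wells. Visual scoring at 10× took place at 24, 48 and 72 h on a quarter-point scale from 3 (normal) to 0 (dead), and a plate counted only if its DMSO wells averaged at least 2.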
# 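For phenotypic severity score (0-4) in this document: visual microscopic scoring of shape, motility and density changes versus 0.5% DMSO solvent controls, one point per descriptor, degeneracy or death scored 4, mean of duplicate wells.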
SMILES,phenotypic severity score ([1]; 24 h),phenotypic severity score ([1]; 48 h),phenotypic severity score ([1]; 72 h),drug effect ([2]; 24 h),drug effect ([2]; 48 h),drug effect ([2]; 72 h)
COc1ccc(S(=O)(=O)Nc2ccc(CN3CCN(C(=O)c4cccc(C#N)c4)CC3)cc2)cc1,0,0,1,0.1,0.111,0.188
Cc1cc(C)nc(-n2nc(C)cc2Nc2ccccc2)n1,2 (active),1,4 (active),0.0526,0.278,0.25
N=C(N)Nc1ccc(-c2ccc(-c3ccc(NC(=N)N)cc3Cl)o2)c(Cl)c1,0,0,0,0.0526,0.111,0.125
c1ccc(Oc2ccc(-c3cncc(-c4ccc5[nH]ccc5c4)n3)cc2)cc1,0,0,2 (active),0.6 (active),1 (active),1 (active)
Cc1cc(Cl)ccc1NC(=O)CCc1ccc(S(=O)(=O)NCC(C)C)cc1,0,0,0,0.2,0.278,0.375
CC(=O)NCC1CN(c2ccc(-c3ccc(CO)cc3)c(F)c2)C(=O)O1 (centres undefined),0,1,0,0.1,0.111,0.0625
CC(C)(C)n1nc(-c2ccccc2)c2c(N)ncnc21,1,0,0,0.182,0.2,0.127
CCOc1ccc(-c2nc(CNCCc3ccc(F)cc3)cs2)cc1,0,0,0,0.273,0.4,0.632 (active)
COc1ccccc1CNC(=O)c1cc(C2CC2)nc2c1cnn2C(C)C,0,0,0,0.2,0.459,0.667 (active)
CNC(=O)CNc1nc(-c2ccccn2)nc2scc(-c3ccccc3)c12,0,0,0,0.105,0.111,0.125
C[C@H](C(N)=O)N1CCCC[C@@H]1c1ccc(OCc2cccc(F)c2)cc1,0,0,0,0.2,0.444,0.5 (active)
O=C(Nc1cccc(Cl)c1)c1cnc(N2CCN(c3ccncc3)CC2)c(Cl)c1,2 (active),4 (active),4 (active),0.8 (active),0.946 (active),1 (active)
Cc1ccc(S(=O)(=O)Nc2ccc(CN3CCN(C(=O)c4cccc(C#N)c4)CC3)cc2)cc1,0,1,1,0.05,0.0556,0.0625
O=[N+]([O-])c1cn2c(n1)OC[C@@H](OCc1ccc(OC(F)(F)F)cc1)C2,0,0,0,0.2,0.167,0.312
CCOc1ccc2cc(-c3nn(CC4CCN(C)CC4)c4ncnc(N)c34)ccc2c1,0,0,0,0.1,0.167,0.389
CNc1cc(C)nc(C2CN(C(=O)c3n[nH]c4ccccc34)CCO2)c1 (centres undefined),0,0,0,0.158,0.167,0.125
O=C(Nc1ccc2c(c1)B(O)OC2)c1ccccc1C(F)(F)F,0,0,0,0.1,0.0556,0.167
COc1ccc(Cl)cc1NC(=O)CN(C)C(=O)c1cnn(-c2ccccc2)n1,0,0,0,0.2,0.351,0.389
O=C(Nc1cccnc1)c1c(O)c2cccc3c2n(c1=O)CC3,0,0,0,0.182,0.2,0.0727
CCC(C)NC(=O)c1ccc(NC(=O)C2(c3ccccc3)CCCC2)cc1 (centres undefined),0,0,0,0.05,0.027,0.0303
CCCn1c(NC(=O)c2ccc3ccccc3n2)nc2ccccc21,1,0,0,0.2,0.278,0.312
CC(C)(C)c1cc(C(=O)Nc2cccnc2)cc(C(=O)Nc2cccnc2)c1,0,0,0,< 0,0.0811,0.0556

SMILES,phenotypic severity score ([1]; 24 h),phenotypic severity score ([1]; 48 h),phenotypic severity score ([1]; 72 h),drug effect ([2]; 24 h),drug effect ([2]; 48 h),drug effect ([2]; 72 h)
N#Cc1nc(-c2ccccc2)oc1S(=O)(=O)c1ccc(Cl)cc1,0,0,1,1 (active),1 (active),1 (active)
CCc1nc2ccc(C(=O)NCc3ccc4c(c3)OCO4)cn2c1N(C)Cc1cccs1,0,0,0,< 0,0.1,0.167
COc1cc(C2=NCCN2)ccc1-c1cn(-c2cccc(C3=NCCN3)c2)nn1,1,0,0,0.25,0.297,0.394
O=C(NC1CC1)c1ccc(N2CCC(Cc3ccccc3)CC2)nc1,0,0,0,0.1,0.0811,0.167
CC(=O)Oc1ccccc1C(=O)Nc1ncc([N+](=O)[O-])s1,2 (active),4 (active),4 (active),0.2,0.297,0.556 (active)
COc1cccn2c(C(=O)N3CCCCC3)c(C(F)(F)F)nc12,0,0,0,0.182,0.2,0.127
COc1cc(OC)cc(C(=O)NCC2Cc3cc(Cl)cc(-c4ccncc4)c3O2)c1 (centres undefined),0,0,0,0.1,0.189,0.152
O=C(C1CCCCC1)N1CC(=O)N2CCc3ccccc3C2C1 (centres undefined),4 (active),4 (active),4 (active),0.3,0.351,0.556 (active)
Brc1c(-c2ccc3c(c2)OCO3)nc2ncccn12,0,0,0,0.182,0.2,0.127
Cc1ccc(-c2nc(CN(Cc3ccccn3)C(C)C)cs2)o1,0,1,0,0.05,0.222,0.389
NCC(c1cccs1)S(=O)(=O)c1ccccc1 (centres undefined),1,1,2 (active),0.15,0.05,0.0556
c1csc(-c2cnc3sc(NCC4CCOCC4)nn23)c1,0,0,0,0.182,0.55 (active),0.345
CC(C)(C)C(=O)N(CCCCCCN1C[C@H](O)[C@@H](O)[C@H](O)[C@H]1CO)C1CCCCCC1,0,2 (active),4 (active),0.25,0.556 (active),1 (active)
CCc1ccc([C@@H]2C[C@H](C(F)(F)F)n3ncc(C(=O)NCc4ccc(OC)cc4)c3N2)cc1,1,1,0,0.1,0.111,0.0556
COc1ccc(CCN2CCC(NCc3cccc(N(C)C)c3)CC2)cc1,0,0,0,< 0,0.027,0.0303
CC(C)(C)c1ccc(N[C@@H]2CCCC[C@H]2NC(=O)c2ccco2)cc1,0,0,0,< 0,< 0,0.111
O=C(N[C@H](Cc1ccccc1)C(=O)Nc1ccccc1N1CCOCC1)c1cccs1,0,0,0,0.2,0.167,0.188
O=C(NCc1nnc2n1CCCCC2)c1ccc(-c2ccc(F)cc2)o1,1,0,0,0.136,0.15,0.182
O=C(NCc1ccco1)N1CCN(Cc2ccc(Cl)s2)CC1,0,0,0,0.136,0.3,0.345
CN1CCN(c2nccc3nc(-c4ccc(F)c(F)c4)[nH]c23)CC1,0,0,0,< 0,0.1,0.167
CC(C)(CN)c1nc(-c2ccc(Cl)c(O)c2)c(-c2ccnc(N)n2)[nH]1,0,0,0,0.15,0.167,0.312
Cc1[nH]c2cc(F)cc(F)c2c(=O)c1-c1ccc(Oc2ccc(OC(F)(F)F)cc2)cc1,2 (active),4 (active),4 (active),0.45,0.778 (active),0.75 (active)
